Screening results as filed in PubChem.
HTR5A inv ctr – HTR5A inverse agonists in luminescence cell assay, primary screen, counter-screen for OPRM1-OPRD1 heterodimer inverse agonist project, full-deck HTS; HTR5A cell line, inverse agonism; inhibition, % at 9.3 µM; 0.083% of 340,000 active; in the data active means inhibition mostly above about 23%, no sharp cut-off; inactive means mostly below about 18%
Target sequence (P47898 whole entry, looked up): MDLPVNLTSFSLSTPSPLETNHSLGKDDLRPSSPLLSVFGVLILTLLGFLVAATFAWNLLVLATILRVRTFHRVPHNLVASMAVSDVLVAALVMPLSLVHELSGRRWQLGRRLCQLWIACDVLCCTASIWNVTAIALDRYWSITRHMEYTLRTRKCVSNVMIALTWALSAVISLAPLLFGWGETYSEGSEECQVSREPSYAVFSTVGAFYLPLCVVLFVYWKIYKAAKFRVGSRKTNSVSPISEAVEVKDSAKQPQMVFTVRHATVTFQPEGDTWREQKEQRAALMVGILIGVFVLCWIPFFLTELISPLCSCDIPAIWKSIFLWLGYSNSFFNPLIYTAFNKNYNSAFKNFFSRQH
MOR-DOR inv ag – inverse agonists of MOR-DOR heterodimerization, primary screen, cell-based, luminescence. Mu-type opioid receptor (Homo sapiens) + Delta-type opioid receptor (Homo sapiens), …. cell-based MOR-DOR heterodimer luminescence, inverse agonism. inhibition, % at 9.3 µM. 0.21% of 340,000 active. AID 504357, 2011; in the data active means inhibition above about 22%, passing the limit was not always enough
OPRM1-OPRD1 ag – agonists of OPRM1-OPRD1 heterodimerization, primary screen, cell-based, luminescence; cells; activation, % at 9.3 µM; 0.3% of 340,000 active; in the data active means activation above about 18%
HTR5A ag ctr – HTR5A agonists in luminescence cell assay, primary screen, counter-screen for OPRM1-OPRD1 heterodimer agonist project, full-deck HTS; 0.61% of 340,000 active; cell-based; activation, % at 9.3 µM; 5-hydroxytryptamine receptor 5A (Homo sapiens), P47898; in the data active means activation mostly above about 9.5%, no sharp cut-off; inactive means mostly below about 7.6%
HGIII-sPLA2 inh – human group III sPLA2 inhibitors, primary screen, biochemical, QFRET, BODIPY PC-A2 liposome substrate | QFRET BODIPY PC-A2 liposome hydrolysis, fluorescence | 0.56% of 370,000 active | Group 3 secretory phospholipase A2 (Homo sapiens), Q9NZ20 | inhibition, % at 12.2 µM;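 active means inhibition above mean plus 3 SD of compounds lying within the high and low control bounds, cut at about 19% in these data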
m5-HT2A agonist – mouse Htr2a agonists via beta-arrestin recruitment, primary screen, cell-based, luminescence | 5-hydroxytryptamine receptor 2A (Mus musculus), P35363 | CHO-K1 mHTR2A beta-arrestin complementation; percent of 30 µM serotonin response | activation, % at 7.6 µM | 0.66% of 360,000 active | AID 624169, 2012;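 active means activation above a run cutoff, the mean activation of all tested compounds plus 3 SD, cut at about 14% in these data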
sPLA2 confirm – human group III sPLA2 inhibitors, confirmation, biochemical, QFRET, triplicate. shares compounds with HGIII-sPLA2 inh. recombinant hGIII-sPLA2, BODIPY PC-A2 QFRET fluorescence. inhibition, % at 12.2 µM. 34% of 2,000 active. AID 743280, 2014;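 active means mean inhibition across triplicates above the hit cutoff set in the earlier primary screen, cut at about 19% in these data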
535nm interf – 535nm fluorescence optical interference, confirmation, artefact control for HGIII-sPLA2 inhibitor project, biochemical, QFRET; shares compounds with HGIII-sPLA2 inh; BODIPY FL product fluorescence interference; inhibition, % at 12.2 µM; 8.5% of 2,000 active; AID 743282, 2014;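 active means average inhibition above the solvent-only control mean plus 3 SD, cut at about 6% in these data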
BODIPY interf DR – 535nm fluorescence optical interference, dose response, artefact control for HGIII-sPLA2 inhibitor project, biochemical, QFRET | shares compounds with HGIII-sPLA2 inh | BODIPY FL product fluorescence interference, cell-free | IC50, µM | 240 tested, under 10 active;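 active means IC50 at or below 10 µM; inactive means IC50 above 10 µM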
A number is an active result. The list is not random: actives were taken first. Their share in the collection is about 2.2%.

For Cc1cc(=O)c(C(=O)O)nn1-c1cccc(C(F)(F)F)c1 the results were HTR5A inv ctr inactive, MOR-DOR inv ag inactive, OPRM1-OPRD1 ag inactive, HTR5A ag ctr inactive, HGIII-sPLA2 inh inactive and m5-HT2A agonist inactive.
For c1ccc(-c2ccc3ccccc3n2)cc1 the results were HTR5A inv ctr inactive, MOR-DOR inv ag inactive, OPRM1-OPRD1 ag inactive, HTR5A ag ctr inactive, HGIII-sPLA2 inh inactive and m5-HT2A agonist inactive.
Screening Cc1ccc(-c2ccc(=O)n(CC(=O)Nc3ccc4c(c3)OCCO4)n2)cc1 returned HTR5A inv ctr inactive, MOR-DOR inv ag inactive, OPRM1-OPRD1 ag inactive, HTR5A ag ctr inactive, HGIII-sPLA2 inh inactive and m5-HT2A agonist inactive.
Screening COc1ccc(-c2noc(N3CCC(C(=O)Nc4ccc(OC)cc4OC)CC3)n2)cc1 returned HTR5A inv ctr inactive, MOR-DOR inv ag inactive, OPRM1-OPRD1 ag inactive, HTR5A ag ctr inactive, HGIII-sPLA2 inh inactive and m5-HT2A agonist inactive.
Screening COc1ccc(NC(=S)Nc2ccc3nccnc3c2)cc1 returned HTR5A inv ctr inactive, MOR-DOR inv ag inactive, OPRM1-OPRD1 ag inactive, HTR5A ag ctr inactive, HGIII-sPLA2 inh 23, m5-HT2A agonist inactive, sPLA2 confirm inactive and 535nm interf inactive.
Screening CCOC(=O)NN1C(=O)c2ccccc2NC1c1ccc(OC)cc1 (stereo not given) returned HTR5A inv ctr inactive, MOR-DOR inv ag inactive, OPRM1-OPRD1 ag inactive, HTR5A ag ctr inactive, HGIII-sPLA2 inh 21, m5-HT2A agonist inactive, sPLA2 confirm inactive and 535nm interf inactive.
`COc1ccc(CCNC(=O)CCS(=O)(=O)c2ccc3c(c2)NC(=O)CS3)cc1OC` gave HTR5A inv ctr inactive, MOR-DOR inv ag inactive, OPRM1-OPRD1 ag inactive, HTR5A ag ctr inactive, HGIII-sPLA2 inh inactive and m5-HT2A agonist inactive.
O=C(NNC(=S)Nc1ccc(C(=O)O)c(O)c1)c1ccncc1 was read as HTR5A inv ctr inactive, MOR-DOR inv ag inactive, OPRM1-OPRD1 ag inactive, HTR5A ag ctr inactive, HGIII-sPLA2 inh 20, m5-HT2A agonist inactive, sPLA2 confirm inactive and 535nm interf inactive.
O=C(NNC(=S)NC(=O)c1ccccc1[N+](=O)[O-])c1ccccc1Cl was read as HTR5A inv ctr inactive, MOR-DOR inv ag inactive, OPRM1-OPRD1 ag inactive, HTR5A ag ctr inactive, HGIII-sPLA2 inh 36, m5-HT2A agonist inactive, sPLA2 confirm 31, 535nm interf inactive and BODIPY interf DR inactive.
CCOC(=O)NC(NC(=S)Nc1ccc(OCC)cc1)C(Cl)(Cl)Cl (stereo not given) was read as HTR5A inv ctr inactive, MOR-DOR inv ag inactive, OPRM1-OPRD1 ag inactive, HTR5A ag ctr inactive, HGIII-sPLA2 inh 24, m5-HT2A agonist inactive, sPLA2 confirm inactive and 535nm interf inactive.
COc1ccc(-n2cc(-c3ccccc3)[nH]c2=S)cc1 was read as HTR5A inv ctr inactive, MOR-DOR inv ag inactive, OPRM1-OPRD1 ag inactive, HTR5A ag ctr inactive, HGIII-sPLA2 inh 19, m5-HT2A agonist inactive, sPLA2 confirm 41, 535nm interf inactive and BODIPY interf DR inactive.
COc1cc(CNC23CC4CC(CC(C4)C2)C3)ccc1OCc1ccccc1 was read as HTR5A inv ctr inactive, MOR-DOR inv ag inactive, OPRM1-OPRD1 ag inactive, HTR5A ag ctr inactive, HGIII-sPLA2 inh 22, m5-HT2A agonist inactive, sPLA2 confirm inactive and 535nm interf inactive.
Nn1c(SCC(=O)N2CCOCC2)nnc1-c1cc(-c2ccc(F)cc2)n[nH]1 was read as HGIII-sPLA2 inh inactive.
Screening CN(C)CCCN(C(=O)c1ccc(S(=O)(=O)N(C)C)cc1)c1nc2cc3c(cc2s1)OCO3 returned HTR5A inv ctr inactive, MOR-DOR inv ag inactive, OPRM1-OPRD1 ag inactive, HTR5A ag ctr inactive, HGIII-sPLA2 inh inactive and m5-HT2A agonist inactive.
`S=c1[nH]nc(Cc2ccc(Cl)cc2)o1` gave HTR5A inv ctr inactive, MOR-DOR inv ag inactive, OPRM1-OPRD1 ag inactive, HTR5A ag ctr inactive, HGIII-sPLA2 inh 22.4, m5-HT2A agonist inactive, sPLA2 confirm inactive and 535nm interf inactive.
Screening COCC(=O)N1CCC(C(=O)NC2CCCc3ccccc32)CC1 (stereo not given) returned HGIII-sPLA2 inh inactive.
Screening O=C(CN1CCCCCC1)Nc1cc(C(F)(F)F)ccc1Cl returned HTR5A inv ctr inactive, MOR-DOR inv ag inactive, OPRM1-OPRD1 ag inactive, HTR5A ag ctr inactive, HGIII-sPLA2 inh inactive and m5-HT2A agonist inactive.
COc1ccc(CN2CN3Cc4ccc(C)cc4C3CS2(=O)=O)cc1 (stereo not given) was read as HGIII-sPLA2 inh inactive.
O=C1CCCN1c1nccs1 was read as HTR5A inv ctr inactive, MOR-DOR inv ag inactive, OPRM1-OPRD1 ag inactive, HTR5A ag ctr inactive, HGIII-sPLA2 inh 20, m5-HT2A agonist inactive, sPLA2 confirm inactive and 535nm interf inactive.
Screening Cc1ccc(N=Nc2c(O)n(CN3CCOCC3)c3ccccc23)cc1 returned HTR5A inv ctr inactive, MOR-DOR inv ag inactive, OPRM1-OPRD1 ag inactive, HTR5A ag ctr inactive and m5-HT2A agonist inactive.
Brc1ccccc1C1Cc2nnccc2CN1 (stereo not given) was read as HGIII-sPLA2 inh inactive.
O=C(OCc1cn(Cc2ccc(F)c(F)c2)nn1)N1CCOCC1 was read as HGIII-sPLA2 inh 19, sPLA2 confirm inactive and 535nm interf inactive.
Screening CNc1nc(-c2ccccc2)nc(-c2ccccc2)c1C#N returned HTR5A inv ctr inactive, MOR-DOR inv ag inactive, OPRM1-OPRD1 ag inactive, HTR5A ag ctr inactive, HGIII-sPLA2 inh 20, m5-HT2A agonist inactive, sPLA2 confirm inactive and 535nm interf inactive.
Screening Cc1nc(SCC(=O)N2CCOCC2)c2c(=O)n(C)c(=O)n(C)c2n1 returned HTR5A inv ctr inactive, MOR-DOR inv ag inactive, OPRM1-OPRD1 ag inactive, HTR5A ag ctr inactive, HGIII-sPLA2 inh 21, m5-HT2A agonist inactive, sPLA2 confirm inactive and 535nm interf inactive.
COc1ccc(C(=O)Oc2cc3c4c(c2)C(C)=CC(C)(C)N4C(=O)C3=O)cc1OC was read as HTR5A inv ctr inactive, MOR-DOR inv ag inactive, OPRM1-OPRD1 ag inactive, HTR5A ag ctr inactive, HGIII-sPLA2 inh inactive and m5-HT2A agonist inactive.
For CCCN(CCC)C(=O)CSc1nc2n[nH]c(C)c2c(=N)n1-c1ccc(OCC)cc1 the results were HTR5A inv ctr inactive, MOR-DOR inv ag inactive, OPRM1-OPRD1 ag inactive, HTR5A ag ctr inactive and m5-HT2A agonist inactive.
`Cc1ccc(/C=C(\NC(=O)c2ccccc2)C(=O)NC(Cc2ccccc2)C(=O)O)cc1` (stereo not given) gave HTR5A inv ctr inactive, MOR-DOR inv ag inactive, OPRM1-OPRD1 ag inactive, HTR5A ag ctr inactive, HGIII-sPLA2 inh inactive and m5-HT2A agonist inactive.
